Screening results deposited in PubChem BioAssay by National Center for Advancing Translational Sciences (NCATS).
APE1 inh – qHTS Assay for Inhibitors of the Human Apurinic/apyrimidinic Endonuclease 1 (APE1) | DNA repair nuclease/redox regulator APEX1 (Homo sapiens), P27695 | recombinant APE1, TAMRA/BHQ-2 abasic DNA cleavage fluorescence | Potency, µM (highest dose often 65.8 µM), for the others: at the top dose activity change, negative = inhibition, most hits filed as inhibitors | 350,000 tested, 0.35% active;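 note: plate controls were vehicle for no effect and reference inhibitor for full effect; nearly all actives have a fitted effect of over 55% in size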
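APE1 at 0.75 nM final was preincubated with compound 15 min at room temperature, then 50 nM double-stranded THF abasic-site substrate (5'-TAMRA/3'-BHQ-2) was added. Fluorescence (ex 525/em 598 nm) was read kinetically; third-minus-first read gave activity.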
RECQ1 helicase – qHTS Assay for Inhibitors of RecQ-Like Dna Helicase 1 (RECQ1); Potency, µM (series often up to 57.3 µM), for the others: top-dose activity, negative = inhibition, usual class: inhibitors; 240,000 tested, 0.54% active; AID 2549, 2010; ATP-dependent DNA helicase Q1 (Homo sapiens), P46063; RECQ1 DNA unwinding, red fluorescence kinetic read;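 note: plate controls were vehicle for no effect and no enzyme for full effect; nearly all actives have a fitted effect of over 30% in size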
Target sequence (P46063 whole entry, looked up): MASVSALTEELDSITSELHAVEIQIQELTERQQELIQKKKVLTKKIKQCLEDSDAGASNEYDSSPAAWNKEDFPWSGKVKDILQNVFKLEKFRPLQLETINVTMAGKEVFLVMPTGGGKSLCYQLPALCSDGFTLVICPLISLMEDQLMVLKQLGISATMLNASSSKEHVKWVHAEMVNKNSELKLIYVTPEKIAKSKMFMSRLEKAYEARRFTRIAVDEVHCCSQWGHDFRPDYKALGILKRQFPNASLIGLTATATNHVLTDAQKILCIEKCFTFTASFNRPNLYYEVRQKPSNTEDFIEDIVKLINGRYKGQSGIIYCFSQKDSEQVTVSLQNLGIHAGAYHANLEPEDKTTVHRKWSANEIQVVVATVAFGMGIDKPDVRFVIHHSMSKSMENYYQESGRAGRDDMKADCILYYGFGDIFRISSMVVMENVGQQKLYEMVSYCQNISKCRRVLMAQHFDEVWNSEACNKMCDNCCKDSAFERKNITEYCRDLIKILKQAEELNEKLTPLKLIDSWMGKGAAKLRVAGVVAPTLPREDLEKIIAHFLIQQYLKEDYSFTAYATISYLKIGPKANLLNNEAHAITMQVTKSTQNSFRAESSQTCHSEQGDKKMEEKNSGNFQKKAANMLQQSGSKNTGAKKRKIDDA
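50 nM RECQ1T1 preincubated 15 min with compound in Tris pH 8.0 buffer with MgCl2, DTT, Tween-20 and 2.5 ug/ml poly(dI-dC); started with 200 nM TAMRA/BHQ-2 forked duplex and 2 mM ATP. Unwinding read as fluorescence (525/598 nm), two reads 2 h apart.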
FEN1 inh-1 – qHTS Assay for the Inhibitors of Human Flap endonuclease 1 (FEN1). P39748. Recombinant FEN1 flap cleavage, fluorescence, 15 min. Potency, µM (top dose mostly 114 µM), for the others: top-dose activity change, negative = inhibition, hits mostly inhibitors. 390,000 tested, 0.35% active. AID 588795, 2011; note: % is set by controls: 0 for no effect and ±100 for the full control effect; nearly all actives have a fitted effect of over 65% in size
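FEN1 at 10 nM, compound pretreatment for 15 min (room temperature), 50 nM final substrate to initiate; endpoint reads at 0 and 15 min; DMSO-only plates used as vehicle background.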
BLM inh – qHTS Assay for Inhibitors of Bloom's syndrome helicase (BLM) | RecQ-like DNA helicase BLM (Homo sapiens), P54132 | recombinant BLM DNA unwinding, fluorescence dequenching | Potency, µM (top dose mostly 56.1 µM), for inactives: at the highest dose activity change, negative = inhibition, most hits filed as inhibitors | 350,000 tested, 0.2% active | AID 2528, 2010;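 note: plate controls were vehicle for no effect and no enzyme for full effect; nearly all actives have a fitted effect of over 35% in size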
TDP1 inh – qHTS Assay for Inhibitors of Tyrosyl-DNA Phosphodiesterase (TDP1). Potency, µM (doses to about 130 µM), for the others: top-dose activity change, negative = inhibition, usual class: inhibitors. Tyrosyl-DNA phosphodiesterase 1 (Homo sapiens), Q9NUW8. AID 485290, 2010. recombinant TDP1, AlphaScreen DNA substrate cleavage. 350,000 tested, 0.28% active; note: % is set by controls: 0 for no effect and ±100 for the full control effect; nearly all actives have a fitted effect of over 40% in size
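Tdp1 1 nM final; 15 min RT w/ cpd; substrate 15 nM, 5 min; beads 10 ug/ml, 10 min; AlphaScreen read. Neg ctrl: no enzyme.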
FEN1 inh-2 – qHTS Assay for the Inhibitors of FEN1: Confirmatory Assay for Cherry-picked Compounds; FEN1 flap cleavage, TAMRA/BHQ2 fluorogenic DNA substrate; Potency, µM, usual class: inhibitors; AID 720498, 2013; shares compounds with FEN1 inh-1; 880 tested, 79% active; note: nearly all actives have a fitted effect of over 60% in size
* marks the source's active call; other numbers are inactive results; [ ] = dose if it differs, or a comment. A selection: hits, their analogues and other compounds. The true share with any hit is near 0.92%. Calls come from the whole dose curve; as a rule, active = well fitted curve in the direction sought with a large enough effect; inconclusive = small, poorly fitted or top-dose-only effect, or another doubt; inactive = no such curve, though single readings can be large; an effect the other way counts as inactive or inconclusive. Potency is the fitted concentration of half-maximal effect.

What do the screens show for `NC(=O)N=Nc1c2[nH]c3ccccc3nc-2c2ccccc12`?
APE1 inh: inconclusive; RECQ1 helicase: -10.5%; FEN1 inh-1: 10µM*; BLM inh: 4.4%; FEN1 inh-2: 3.38*

How did COc1cc(/C=C2\SC(=O)N(CC(=O)Nc3cccc(C)c3)C2=O)cc([N+](=O)[O-])c1O do in these assays?
APE1 inh: 3.7%; RECQ1 helicase: -4.8%; FEN1 inh-1: inconclusive; BLM inh: -29.5%; TDP1 inh: 0.0%; FEN1 inh-2: 75.7*

What do the screens show for `Cc1ccc2nc(NCc3ccccc3)c3nnnn3c2c1`?
FEN1 inh-1: 16.3%; BLM inh: -1.2%; TDP1 inh: 5.6%

How did O=c1c(=O)n(O)c2ccccc2n1O do in these assays?
APE1 inh: -2.0%; RECQ1 helicase: inactive; FEN1 inh-1: 0.794µM*; BLM inh: -7.2%; TDP1 inh: -3.0%; FEN1 inh-2: 1.35*

Results for CCOc1ccc(S(=O)(=O)Nc2cc(SCC(=O)O)c(O)c3ccccc23)cc1 ?
APE1 inh: 8.7%; FEN1 inh-1: inconclusive; BLM inh: inconclusive; FEN1 inh-2: 67.5*

What do the screens show for `COC(=O)C[C@H]1c2ccccc2[C@H]2C(=C[C@@H](C)[C@H]3C(=O)N(O)C(=O)[C@H]32)N1C(=O)OC`?
APE1 inh: -0.8%[12.4 µM]; RECQ1 helicase: inactive[11.5 µM]; BLM inh: -1.0%[12.4 µM]; TDP1 inh: -11.3%[12.3 µM]

Results for NC(N)=Nc1nc(-c2ccccc2)c2cc(F)ccc2n1 ?
APE1 inh: 2.9%; RECQ1 helicase: 25.1%; FEN1 inh-1: 79.4µM*; BLM inh: 106.3%; TDP1 inh: 9.3%; FEN1 inh-2: 53.6*

What do the screens show for `CCN1CCCC1CNC(=O)c1ccc2c(c1)NC(=O)/C(=C\c1ccc(OC)c(OC)c1)S2` (configuration not stated)?
APE1 inh: -30.0%; FEN1 inh-1: inconclusive; BLM inh: -21.1%; TDP1 inh: 3.2%; FEN1 inh-2: 37.9*

What do the screens show for `Cc1ccc(CN2C(=O)N/C(=C\c3cccn3-c3cccc(C(=O)O)c3)C2=O)cc1`?
APE1 inh: 15.9%; RECQ1 helicase: -3.2%; FEN1 inh-1: inconclusive; BLM inh: -6.0%; TDP1 inh: 0.0%

Results for CCOc1ccc2c(ccc(/C=C/c3cc(C)c4cccnc4c3O)[n+]2C)c1 ?
FEN1 inh-1: 8.91µM*; FEN1 inh-2: 12*

How did COc1ccc([C@H]2[C@H](c3ccccc3)C(=O)N2Cc2ccccc2)cc1COc1ccc(NC(C)=O)cc1 do in these assays?
TDP1 inh: 0.3%

What do the screens show for `COc1ccc2c(c1)c(/C=C/c1cc[n+](C)cc1)cn2C`?
APE1 inh: -12.5%; FEN1 inh-1: inconclusive; BLM inh: 57.1%; FEN1 inh-2: 42.6*

How did O=C(CN1C(=O)N/C(=C\c2ccccc2OCc2ccc(C(=O)O)cc2)C1=O)Nc1ccccc1F do in these assays?
APE1 inh: -24.5%; FEN1 inh-1: inconclusive; BLM inh: -23.2%; TDP1 inh: 0.6%[0.0935 µM]; FEN1 inh-2: 60.1*

How did O=S(=O)(Nc1cc(O)cc2cccnc12)c1ccc(Cl)s1 do in these assays?
APE1 inh: 0.6%; RECQ1 helicase: -7.8%; BLM inh: inconclusive; TDP1 inh: 23.2%

Results for CCOC(=O)c1ccc(NC(=O)c2ccc3c(c2)c(C)c(C)n3Cc2ccc(F)cc2)cc1 ?
FEN1 inh-1: -3.1%; BLM inh: -2.5%; TDP1 inh: 7.9%
